# Measured values: the supplement of paper PMC7156485
# Where “and” joins values, the source holds several entries; their conditions need not be identical. Equal entries are not always repeated. ± gives the standard deviation of the averaged measurements.
# Legend:
# Settings in all cases: concentration: 10 µM; 24 h
# HCC1569 [1] = test: cell number relative to DMSO (% of DMSO); higher = more cells (less growth inhibition / toxicity)
# Summary of the method: (§1)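 For HCC1569 and TDF cells, compounds at 10 µM were applied for 24 h at 37 °C in triplicate in 384-well plates. Cells were fixed in 3.7% formaldehyde, stained for H1.0 and with DAPI, and imaged at ×10 over six fields per well. The endpoint, H1.0 nuclear intensity or cell number, is shown as percent of the plate control using the median of replicates. Positional effects were smoothed for HCC1569 only.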
# TDF [2] = test: as above
# Summary of the method: as §1
# TDF [3] = test: H1.0 immunofluorescence intensity relative to DMSO (% of DMSO); higher = stronger H1.0 induction, active = 120 or more
# Summary of the method: as §1
# HCC1569 [4] = test: H1.0 immunofluorescence intensity relative to DMSO (% of DMSO); higher = stronger H1.0 induction, active = 140 or more
# Summary of the method: as §1
# 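Throughout, for H1.0 immunofluorescence intensity relative to DMSO: TDF is a line of transformed human dermal fibroblasts of mesenchymal origin.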
# 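Throughout, for cell number relative to DMSO: TDF denotes transformed human dermal fibroblasts of mesenchymal origin.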
Compound,cell number (HCC1569 [1]),cell number (TDF [2]),H1.0 immunofluorescence intensity (TDF [3]),H1.0 immunofluorescence intensity (HCC1569 [4])
CC12CCc3occc3C1CCC13CC(=O)C(CCC12)C3 (stereo unspecified) [16-Oxocafestol],101,97.5,97.4 (inactive),98.5 (inactive)
O=C(O)Cc1c[nH]c2ccc(O)cc12 [5-Hydroxyindolacetic acid],104,99.5,99.9 (inactive),97.9 (inactive)
"CC(C)(C)n1nc(Cc2cccc3ccccc23)c2c(N)ncnc21 [PP1 Analog II, 1NM-PP1]",82.1,103,93.1 (inactive),152 (active)
Nc1ncnc2c1C(=O)N(c1ccc(C3CCC(CC(=O)O)CC3)cc1)CCO2 (stereo unspecified),103,95.7,99.8 (inactive),98.5 (inactive)
Cc1ccccc1CNc1ncnc2c1ncn2C1OC(CO)C(O)C1O (stereo unspecified) [Metrifudil],97,94.5,93.7 (inactive),91.4 (inactive)
O=C(Nc1ncc([N+](=O)[O-])s1)c1ccc([N+](=O)[O-])c(Cl)c1 [3-chloro-4-nitro-N-(5-nitrothiazol-2-yl)benzamide],84.1,83.6,108 (inactive),122 (inactive)
O=c1[nH]c2cc(C(F)(F)F)ccc2n1-c1cc(C(F)(F)F)ccc1O,101,95.9,96.6 (inactive),98.4 (inactive)
O=c1cc(-c2ccc(O)cc2)oc2c(C3OC(CO)C(O)C(O)C3O)c(O)cc(O)c12 (stereo unspecified) [Vitexin],101,100,99.5 (inactive),85.1 (inactive)
CC(C)=CCc1cc2c(cc1O)oc(=O)c1c3ccc(O)cc3oc21,106,95.7,94.4 (inactive),106 (inactive)
CCCCCCCCCCCCCCCCOCC(CO)OC(C)=O (stereo unspecified) [1-Hexadecyl-2-O-acetyl-glycerol],106,99.8,98.3 (inactive),86.3 (inactive)
CC[C@H](NC(=O)c1c(O)c(-c2ccccc2)nc2ccccc12)c1ccccc1,101,98.3,97.8 (inactive),107 (inactive)
O=C(O)c1ccccc1Nc1cccc(OCc2ccc3ccccc3n2)c1,104,97.2,91.5 (inactive),106 (inactive)
CC(N)=NCCCC[C@H](N)C(=O)O.Cl [L-N6-(1-Iminoethyl)lysine hydrochloride],103,109,84.8 (inactive),91.6 (inactive)
CCCCCCCCCCCCCC=CC(O)C(CO)NC(C)=O (stereo unspecified) [C2 Ceramide],101,107,94.8 (inactive),102 (inactive)
O=C(O)CCCCC=CCC(O)C=CC=CC=CC(O)CCCC(=O)O (stereo unspecified) [20-Carboxy-leukotriene B4],102,103,91.1 (inactive),102 (inactive)
COC(=O)[C@H](Cc1ccc([N+](=O)[O-])cc1)NC(=O)c1cccc2ccccc12 [methyl (2S)-2-(1-naphthoylamino)-3-(4-nitrophenyl)propanoate],92.4,95,100 (inactive),101 (inactive)
COc1ccc(C(=O)NCc2cccnc2)cc1C(=O)NCc1cccnc1 [Picotamide],102.3 ± 0.66,103 ± 5.2,93.6 (inactive),103 (inactive)
CCN(CC)CCCC(C)Nc1c2ccc(Cl)cc2nc2ccc(OC)cc12 (stereo unspecified) [Quinacrine],89.3,39.5,118 (inactive),180 (active)
CC(=O)OCC(=O)[C@@]1(O)CC[C@H]2[C@@H]3CCC4=CC(=O)C=C[C@]4(C)[C@H]3[C@@H](O)C[C@@]21C,99.3,103,93.1 (inactive),101 (inactive)
Cc1c2oc3c(C)ccc(C(=O)NC4C(=O)NC(C(C)C)C(=O)N5CCCC5C(=O)N(C)CC(=O)N(C)C(C(C)C)C(=O)OC4C)c3nc-2c(C(=O)NC2C(=O)NC(C(C)C)C(=O)N3CCCC3C(=O)N(C)CC(=O)N(C)C(C(C)C)C(=O)OC2C)c(N)c1=O (stereo unspecified) [Actinomycin D],46.2,16.9,179 (active),175 (active)
CCC=CCC=CCC=CCC=CCC=CCCCCCC(=O)O [Docosapentaenoic acid],100.4 ± 0.68,97.7 ± 1.7,101 (inactive),103 (inactive)
CC(C)(O)c1ccccc1CCC(SCC1(CC(=O)O)CC1)c1cccc(C=Cc2ccc3ccc(Cl)cc3n2)c1 (stereo unspecified) [Montelukast],101,101,94.7 (inactive),94.9 (inactive)
O=C(NNC(=O)c1ccc(CNS(=O)(=O)c2ccc(F)c(Cl)c2)cc1)c1ccccc1,103,113,95.9 (inactive),105 (inactive)
CCOC(=O)[C@H](CCc1ccccc1)N[C@@H](C)C(=O)N1CCC[C@H]1C(=O)O.O=C(O)C=CC(=O)O,102,99.6,91 (inactive),100 (inactive)
CC1=C(CC(=O)O)c2cc(F)ccc2C1=Cc1ccc(S(C)=O)cc1 (stereo unspecified) [Sulindac],103 ± 2,111 ± 6.2,95 (inactive),100 (inactive)

Compound,cell number (HCC1569 [1]),cell number (TDF [2]),H1.0 immunofluorescence intensity (TDF [3]),H1.0 immunofluorescence intensity (HCC1569 [4])
COCCCCCCCCCCCC(=O)O [12-Methoxydodecanoic acid],101 ± 1.2,95.9 ± 11,95.5 (inactive),98.5 (inactive)
CCC1=CC2CN(C1)Cc1c([nH]c3ccccc13)C(C(=O)OC)(c1cc3c(cc1OC)N(C)C1C(O)(C(=O)OC)C(OC(C)=O)C4(CC)C=CCN5CCC31C54)C2 (stereo unspecified) [Vinorelbine],56.9 ± 1.3,9.75 ± 0.33,167 (active),153 (active)
CCCCCC(O)C=CC1OC(O)CC(O)C1CC=CCCCC(=O)O (stereo unspecified) [Thromboxane B2],96.2,95.2,102 (inactive),97.9 (inactive)
NC/C=C/C(=O)O [(E)-4-amino-2-butenoic acid],97.2,105,93.2 (inactive),99.6 (inactive)
COc1ccc2c(OC)c3ccoc3nc2c1OC [Skimmianine],100,98.2,99.1 (inactive),96.2 (inactive)
Cc1c(OCC(F)(F)F)ccnc1CS(=O)c1nc2ccccc2[nH]1 (stereo unspecified) [Lansoprazole],96.3,108,90.1 (inactive),104 (inactive)
CC(C)(C)C(=O)Oc1ccc(S(=O)(=O)Nc2ccccc2C(=O)NCC(=O)[O-])cc1.O.[Na+],101,98.8,87.6 (inactive),108 (inactive)
CCN(CC)C(=S)SSC(=S)N(CC)CC [Disulfiram],93.4 ± 1.7,39 ± 4.7,123 (active),116 (inactive)
Cc1cccc(Nc2cc(Cl)nc(SCC(=O)O)n2)c1C,101,104,91.8 (inactive),97.6 (inactive)
CCN(CC)C(=O)C(C#N)=Cc1cc(O)c(O)c([N+](=O)[O-])c1 [Entacapone],98.2,92,95.3 (inactive),105 (inactive)
CCCCCC=CCC=CC=CC=CCC(=O)CCCC(=O)O [5-Ketoeicosatetraenoic acid],99.9,95.5,98.1 (inactive),96.5 (inactive)
CC12C=Cc3occc3C1CCC13CC(=O)C(CCC12)C3 (stereo unspecified) [16-Oxokahweol],97.7,98.5,91.4 (inactive),99.3 (inactive)
O=c1c(-c2ccc(O)cc2)coc2cc(OC3OC(CO)C(O)C(O)C3O)cc(O)c12 (stereo unspecified) [Genistin],103,104,93 (inactive),86.4 (inactive)
Cc1cc(Cc2cc(C)cc(C(C)(C)C)c2O)c(O)c(C(C)(C)C)c1,99.9 and 104,90.7 and 98.5,96.7 (inactive) and 99.5 (inactive),90.7 (inactive) and 88.8 (inactive)
COc1cc(/C=C/C(=O)O)ccc1O [Ferulic acid],102,97.3,101 (inactive),92.2 (inactive)
CCCCCCCOc1cc2c(cc1/C(C)=C/c1ccc(C(=O)O)cc1)C(C)(C)CCS2(=O)=O,96.9,101,88.9 (inactive),102 (inactive)
C[C@@H](O)[C@H]1C(=O)N2C(C(=O)O)=C(SCCN=CN)C[C@H]12.O,101,104,99.9 (inactive),93.3 (inactive)
"CC(CC(c1ccccc1)c1ccccc1)NC(C)(C)C.Cl (stereo unspecified) [N-(tert-butyl)-4,4-diphenyl-2-butanamine hydrochloride]",97.9,97.5,99.1 (inactive),101 (inactive)
Cc1ccc(N(CC2=NCCN2)c2cccc(O)c2)cc1 [Phentolamine],107,100,99.7 (inactive),96.6 (inactive)
NC(N)=NC(=O)c1nc(Cl)c(N)nc1N [Amiloride],101,103,97.3 (inactive),102 (inactive)
COC(=O)C1=C(C#N)NC(C)=C(C(=O)OC(C)C)C1c1cccc([N+](=O)[O-])c1 (stereo unspecified),89.8,97.4,98.2 (inactive),123 (inactive)
CCCCCCC=CCCCCCCCC(=O)O [9(Z)-Hexadecenoic acid],98.8,104,97.9 (inactive),101 (inactive)
COc1cc(-c2oc3cc(O)cc(O)c3c(=O)c2OC2OC(CO)C(O)C(O)C2O)ccc1O (stereo unspecified) [Isorhamnetine-3-glucoside],102,98.2,97.6 (inactive),85.8 (inactive)
CCCCCC=CCC=CCC=CC=CC1CCCC(=O)O1 (racemic),106,97,98.2 (inactive),103 (inactive)
